# Screening results: PubChem, several laboratories
# Sampled rows, rich in hits. Any-hit rate of the full collection: about 6.2%.
# AI-2 QS modul – modulates the Vibrio harveyi AI-2 quorum sensing system; activity change, % at 7.5 µM; AID 2094; Vibrio harveyi JMH597 AI-2 luminescence/OD600 ratio, 9 h; stronger effect = lower value; strain lacks LuxN and CqsS sensors; 0 = neutral-control median; 300,000 tested, 0.4% active; in the data active means activity change below about -75%, passing the limit was not always enough;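 further: luminescence divided by OD600 gain over 9 h not by final OD600 alone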
# Mot1-301 SUMO – inhibitors of SUMOylation pathway: yeast Mot1-301 growth rescue | S. cerevisiae Mot1-301 growth rescue, ATP luminescence, 38.5C; percent above DMSO median, 100 means doubled | AID 2716 | growth rescue, % at 18.8 µM | 320,000 tested, 1% active;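 active means every valid replicate shows activation above 250% relative to neutral control wells; inactive means the rest, any valid replicate at or below 250%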;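 further: OY570 slx delta 5 strain wells were the positive control but not used for scaling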
# AHR activator – activators of human aryl hydrocarbon receptor; activation, % at 5 µM; AHR-responsive luciferase reporter cells, luminescence; P35869; 320,000 tested, 2.5% active; AID 2796; in the data active means activation above about 47%;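 further: 0% = vehicle wells and 100% = reference agonist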
# GRIN3A LBD mod – modulates the human NR3A ligand-binding domain; NR3A LBD differential scanning fluorimetry, Tm shift; 0% = protein alone, 100% = glycine-bound protein; 340,000 tested, 2.5% active; Tm shift relative to glycine control, % at 25 µM;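 active means melting temperature shift of at least 10% of the positive control shift, at one fixed dose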
# Cardio protect – protects H9c2 cardiomyocytes from peroxide injury; H2O2 injury protection, ATPLite, 2 h; protection from H2O2 cell death, % at 20 µM; 360,000 tested, 0.63% active;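 active means compounds giving at least 50% protection of heart cells from peroxide-induced death in the single-dose screen, raw or plate-pattern-corrected value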;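 further: 0% = DMSO wells with peroxide and 100% = DMSO wells without peroxide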
# NTR1 agonist – activates human neurotensin receptor 1; 330,000 tested, 0.17% active; P30989; NTR1-U2OS beta-arrestin-GFP spot imaging, agonist mode; activation, % at 20 µM; AID 493036;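 active means activation at or above 40% of the spot to cytoplasm intensity ratio, with at least 20 cells analyzed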;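 further: 0% = DMSO without peptide and 100% = 100 nM NTR1 peptide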
# Target sequence (P30989 whole entry, looked up): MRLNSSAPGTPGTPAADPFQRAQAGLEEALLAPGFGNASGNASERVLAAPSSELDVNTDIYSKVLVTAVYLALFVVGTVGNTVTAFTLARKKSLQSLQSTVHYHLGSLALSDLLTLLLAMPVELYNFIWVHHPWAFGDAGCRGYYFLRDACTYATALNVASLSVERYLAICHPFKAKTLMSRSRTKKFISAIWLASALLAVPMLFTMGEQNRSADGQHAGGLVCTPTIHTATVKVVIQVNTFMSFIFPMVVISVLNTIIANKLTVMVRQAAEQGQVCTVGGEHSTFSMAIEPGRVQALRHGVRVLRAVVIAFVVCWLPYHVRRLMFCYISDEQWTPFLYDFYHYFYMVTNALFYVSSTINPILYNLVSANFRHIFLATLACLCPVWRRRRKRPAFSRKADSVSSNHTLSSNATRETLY
# Active calls of the source: *; / = not tested or not shown.
SMILES,AI-2 QS modul,Mot1-301 SUMO,AHR activator,GRIN3A LBD mod,Cardio protect,NTR1 agonist
CC(/C=C1\SC(=S)N(NC(=O)c2ccncc2)C1=O)=C\c1ccccc1,27.1,-3.2,2.1,19.5*,2.7,0.1
O=C(OCC(=O)N1CCN(c2ccccc2)CC1)c1ccccn1,18.0,158.0,-0.9,-0.8,-4.6,/
O=C(NCCCN1CCCC1)c1cc2c(Cl)nc3ccccc3c2s1,9.0,40.3,5.2,-1.3,6.7,1.0
Cc1cc(NC(=O)Nc2cccc(Cl)c2)no1,/,/,/,/,-6.7,/
O=C(NC(=S)Nc1ccccc1O)c1cncc(Br)c1,45.6,1.7,53.5*,-0.8,2.7,-2.1
CC(Oc1ccc(Cl)cc1Cl)C(=O)Nc1ccc(S(=O)(=O)Nc2cnc3ccccc3n2)cc1 (stereo not drawn),50.8,2.3,6.7,17.5*,/,1.9
Cc1ccccc1OCC(=O)O/N=C(\N)Cc1ccc(Cl)cc1,2.5,-8.6,1.6,-1.1,-9.9,0.7
Cc1cc(-n2c(C)cc(C(=O)COc3ccc(Cl)cc3C(N)=O)c2C)no1,/,-17.6,47.3*,2.6,-2.5,3.9
Cc1ccc(C)c(Cn2nnc3c(=O)[nH]c(C4CCN(S(=O)(=O)c5ccc(S(=O)(=O)NC6CC6)cc5)CC4)nc32)c1,28.1,-10.5,0.6,12.1*,-1.4,7.0
Cc1ccc(-c2nnc(-c3cccc(NC(=O)c4cccs4)c3)o2)cc1,18.9,1.9,7.1,19.5*,31.6,14.2
O=[N+]([O-])c1cccc(COc2ccccc2CN2CCCC2)c1,/,/,/,1.2,3.1,/
CN(C)c1ccc(C(=O)Nc2nnc(-c3ccc(Cl)cc3)o2)cc1,39.8,11.8,14.5,-1.9,53.1*,6.4
OC(c1cccc(Cl)c1)c1ncc(-c2cccc(C(F)(F)F)c2)[nH]1 (stereo not drawn),/,/,/,/,-16.7,/
Oc1ccc(C[C@H]2CN([C@@H](Cc3ccccc3)CN3CCC[C@@H]3CN3C(=S)NC[C@@H]3Cc3ccccc3)C(=S)N2CC2CCCCC2)cc1,/,/,/,/,-9.0,/
NC1=NC2(CCCCC2)N=C(Nc2ccc(Br)cc2)N1,15.0,-5.0,71.9*,-1.3,-5.9,-0.6
OC1CCC(Nc2ncnc3sccc23)CC1 (stereo not drawn),17.0,-4.8,0.3,3.5,-2.1,-1.8
Cc1ccc(C(=O)CSc2n[nH]c(C)n2)cc1,17.8,-3.7,2.0,2.3,0.2,0.9
COc1cc(CNCc2ccccc2)cc(Cl)c1OC,20.2,-9.2,-0.8,0.1,2.7,3.3
CC1=Nc2ccccc2/C1=C/c1nc(-c2ccc(C)s2)oc1O,5.8,3.7,8.4,20.1*,-2.4,-0.7
O=C(Nc1nccs1)c1ccc(NC(=O)c2ccco2)cc1,10.5,-2.4,-1.6,10.2*,4.0,-1.6
Cc1ccccc1NC(=O)c1cccc(C(=O)Nc2ccccc2C)n1,5.8,5.8,2.4,-0.8,0.2,0.5
CCn1c(=O)c(C(=O)NC(C)c2ccccc2)c(O)c2ccccc21 (stereo not drawn),3.5,2.2,/,1.7,55.0*,4.2
COc1ccc(S(=O)(=O)N2CCOCC2)cc1NC(=O)c1ccc(S(=O)(=O)N(C)c2ccccc2OC)cc1,/,/,/,2.8,2.1,/
O=C(CCC1CCN(C(=O)c2ccco2)CC1)NCc1ccc(F)cc1,14.8,-5.4,-3.4,1.7,3.4,2.0
CC(=O)c1cccc(NC(=O)Nc2ccc3c(c2)N(C)C(=O)CS3)c1,-63.1,11.8,31.8,-10.7,52.1*,8.3
COc1ccc(-c2cc(=O)oc3c(O)c(O)ccc23)cc1,16.5,203.3,3.7,28.7*,63.4*,-1.4
CC(C(=O)N1c2ccc(F)cc2CCC1C)N1C(=O)c2ccccc2C1=O (stereo not drawn),1.3,262.2*,4.0,0.0,-4.0,4.9
O=C(CCN1C(=O)c2ccccc2C1=O)NCc1ccc(Cl)cc1,22.2,8.2,-5.3,-0.4,1.2,0.0
N#Cc1nc(COc2ccccc2)oc1NCCCn1ccnc1,/,340.9,79.0*,-0.3,-5.2,-2.6
O=C(N/N=C/c1c[nH]c2ccccc12)c1cccc(Cl)c1,12.7,-4.9,52.3*,37.0*,22.0,1.1
